Compounds without any hit were thinned out: in the full panel of roughly 83,000, 20% have a hit.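 Compound tested at a single concentration for 48 hours in 96-well plates; a percent growth value below 10 was scored as active.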 The source made the active and inactive calls.

The results in this text go back to PubChem BioAssay (NCI).

The first experiment deals with OVCAR-8 ovarian. The experiment can be described thus: NCI-60 one-dose screen, 48 h (100 = growth as untreated, 0 = no growth, -100 = all killed). The following applies: 10 µM unless noted.
Turning to `COc1ccc(C2C(C#N)=C(N)Oc3c2sc2c(F)cccc32)cc1` (centres undefined), the growth was 25.9% (inactive).

For `COC(=O)[C@]12CC[C@@H](C)[C@H](C)[C@@H]1C1=CC[C@@H]3[C@@]4(C)C(c5ncon5)=C[C@@](C)(CO)C4=CC[C@@]3(C)[C@]1(C)CC2`, the growth is -6.22% (active). Regarding `Cc1cc2nc3c4cc(Cl)ccc4n(CCN(C)C)c3nc2cc1C`, the growth is 19.1% (inactive). Regarding `COc1cc2c(cc1-c1c(C)noc1C)ncc1nc(C3CC3)n([C@H](C)COC(F)F)c12`, the growth was 46.3% (inactive).

In the case of `CCCCC[C@H]1CC=C2C(=O)C(Cl)=C[C@@H]2CC=CCCCC(=O)O[C@@H](CCCCC)CC=C2C(=O)C(Cl)=C[C@@H]2CC=CCCCC(=O)O[C@@H](CCCCC)CC=C2C(=O)C(Cl)=C[C@@H]2CC=CCCCC(=O)O1`, the growth was -17.1% [8 µM] (active).

With `NC(=O)[C@@H]1CC2CCC1C2` (some centres undefined), the growth is 108% (inactive). Turning to `C=C(C)[C@@H]1CC[C@]2(C=O)CC[C@]3(C)[C@H](CC[C@@H]4[C@@]5(C)C/C(=C/c6cccnc6)C(=O)C(C)(C)[C@@H]5CC[C@]43C)[C@@H]12`, the growth was 63.5% (inactive). On the same count and under the same terms, the figure for `Cc1cc(N(CCNc2ccnc3cc(Cl)ccc23)Cc2ccco2)nc(Cl)n1` is -26.6% (active); for `CN(C)c1ccc(N)c2ccccc12` it is 74.6% (inactive).

On to `CSc1ccc(N(C)c2nc(C)nc3c2CCC3)cc1`, for which the growth is 12% (inactive).

On to `C=C(C)[C@@H]1CC[C@]2(C(=O)NNC(=O)c3cccnc3)CC[C@]3(C)[C@H](CC[C@@H]4[C@@]5(C)CCCNC(C)(C)[C@@H]5CC[C@]43C)[C@@H]12`, for which the growth was 76.7% (inactive).

In the next experiment the test system is OVCAR-5 ovarian. The description is as above. Conditions: 10 µM unless noted.
As to `O=C1c2ccccc2C(=Cc2ccccc2)c2ccccc21`, the growth was 43.3% (inactive). Same read-out and setting: the value for `N#CC1=C(N)Oc2c(sc3c(F)cccc23)C1c1ccc(Cl)cc1` (centres undefined) was 82.1% (inactive). The same measure, in the same setting: the figure for `O=C(Nc1ccc(/C=C2\SC(=O)N(Cc3ccc(OC(F)(F)F)cc3)C2=O)cc1)c1ccc(Cl)c([N+](=O)[O-])c1` is 85.5% (inactive); for `C[C@@H](C(=O)O)c1ccc2c3cc(Cl)ccc3n(Cc3cc(=O)oc4ccc(Cl)cc34)c2c1` it is 97.3% (inactive). With `Cn1c(=O)c2c(nc(Br)n2CC(=O)Nc2ccc(F)cc2)n(C)c1=O`, the growth is 103% (inactive). With `COC(=O)C(N)CSC(c1ccccc1)(c1ccccc1)c1ccccc1` (centres undefined), the growth is 33.3% (inactive). On the same count and under the same terms, the value for `NS(=O)(=O)c1ccc(CCNC(=O)/C=C/c2ccc(Cl)cc2)cc1` was 98.5% (inactive); that for `C[C@H]1[C@H]2C3=CC[C@@H]4[C@@]5(C)C/C(=C/c6ccco6)C(=O)C(C)(C)[C@@H]5CC[C@@]4(C)[C@]3(C)CC[C@@]2(C(=O)N2CCOCC2)CC[C@@H]1C` was 96.6% (inactive). The same measure, in the same setting: the value for `COC1=C(Br)C(=O)C(OC)=C(Br)C1=O` was 113% (inactive); that for `Cn1cc(-c2csc(-c3cn(CCN)c4ccc(F)cc34)n2)c2cccnc21` was 80.2% (inactive). Consider `O=C1/C(=C\c2ccco2)SC(=S)N1CCc1ccc(O)cc1`, for which the growth was 103% (inactive).

For the molecule `COc1cccc(-c2nn(-c3ccccc3)cc2-c2ccnc(NCCNS(=O)(=O)c3ccccc3)c2)c1`, the growth is 72.3% (inactive).

For the molecule `C[C@]12CC[C@@H]3c4ccc(O)cc4CC[C@H]3[C@@H]1C[C@H](O)[C@@H]2O`, the growth is 85.5% (inactive).

Take `COc1cc2c3c(c4c5ccccc5[nH]c4c2c(OC)c1OC)C(=O)N(O)C3=O`: the growth was 112% (inactive).

On to `Clc1cc(Cl)cc(Nc2ccc3c(OCCCN4CCOCC4)cccc3n2)c1`, for which the growth is 49.3% (inactive). With `C/C(=N/NC(N)=S)C(=O)O`, the growth was 91.1% (inactive).

With `CCCCC[C@H]1C/C=C2/C(=O)C(Cl)=C[C@@H]2C/C=C\CCCC(=O)O1`, the growth is -64.9% (active). In the case of `Cn1c2ccccc2c2c3c(c4c5cccnc5[nH]c4c21)C(=O)N(O)C3=O`, the growth is 104% (inactive).

Turning to `O=C1CN(c2ccccc2)C(=O)C1C(=O)Nc1ccc(Cl)c(Cl)c1` (centres undefined), the growth was 36.3% [100 µM] (inactive).

Turning to `CCc1cccc(CC)c1NC(=O)c1sc2nc3c(cc2c1N)CCCC3`, the growth was 95.3% (inactive). With `Cc1cccc2c1NC(=O)[C@@]21[C@H](C(=O)c2ccccc2)[C@]2(C(=O)Nc3ccccc32)[C@H]2CCCN21`, the growth is 101% [100 µM] (inactive). For `C[C@H]1OC(=O)/C=C/[C@@H](O)[C@@H](O)CCCCCCCC[C@@H]1O`, the growth is 95.6% (inactive). In the case of `COc1cccc(-c2nn(-c3ccccc3)cc2-c2ccnc(NCCNS(=O)(=O)c3cccc(F)c3)c2)c1`, the growth is 64.9% (inactive).
